Screening data (PubChem BioAssay)
D1 antag – Antagonist of Human D 1 Dopamine Receptor: qHTS | activity change, negative = inhibition, % at 10 µM | 3.2% of 360,000 active | D(1A) dopamine receptor (Homo sapiens), P21728 | HEK293 TREx D1 cells, calcium flux, dopamine EC80; stronger effect = lower value; in the data active = activity change below about -30%; note: % is set by controls: 0 for no effect and ±100 for the full control effect
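Calcium flux readout: force-coupled, inducible Hek293 Trex D1 line, cells induced overnight at 30 C with tetracycline, dye-loaded 30–90 min at RT. Antagonism scored against EC80 dopamine challenge given 180 s after compound.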
D1 ag – Allosteric Agonists of the Human D1 Dopamine Receptor: qHTS | D(1A) dopamine receptor (Homo sapiens), P21728 | HEK293 T-REx D1 cells, calcium flux, agonist mode | activation, % at 2 µM | 1% of 360,000 active; in the data active = activation above about 30%; note: 0% is about no effect
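Agonism was scored from calcium flux recorded over 180 s (1 read/s) after pintool compound addition, following a 10-cycle baseline. Cells were inducible force-coupled HEK293 TREx D1, plated overnight at 30 C and loaded with no-wash calcium dye.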
D3 antag – qHTS of D3 Dopamine Receptor Antagonist: qHTS; max response, negative = inhibition, %; D(3) dopamine receptor (Homo sapiens), P35462; D3R cells, DiscoveRx beta-arrestin luminescence, antagonist mode; stronger effect = lower value; 2.5% of 360,000 active; in the data active = max response below about -50%; inconclusive = no clear call, values can overlap the other calls; note: % is set by controls: 0 for no effect and ±100 for the full control effect
Target sequence (P35462 whole entry, looked up): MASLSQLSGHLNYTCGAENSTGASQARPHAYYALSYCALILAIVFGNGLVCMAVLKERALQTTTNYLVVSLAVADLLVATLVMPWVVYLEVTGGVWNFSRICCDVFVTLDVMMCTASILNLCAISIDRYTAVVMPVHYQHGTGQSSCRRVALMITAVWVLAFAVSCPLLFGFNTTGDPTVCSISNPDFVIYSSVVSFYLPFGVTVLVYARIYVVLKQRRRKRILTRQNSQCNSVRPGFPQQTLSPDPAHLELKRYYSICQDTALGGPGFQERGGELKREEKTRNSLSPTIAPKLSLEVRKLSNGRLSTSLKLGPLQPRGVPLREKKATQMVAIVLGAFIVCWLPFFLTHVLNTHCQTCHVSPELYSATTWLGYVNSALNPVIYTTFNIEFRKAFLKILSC
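Cells expressing the human receptor were seeded at 1500 cells/well, incubated overnight at 37 degrees C in 5% CO2, then exposed to library compounds with dopamine controls for 90 minutes at 37 degrees C before luminescent detection.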
BCR signal inh – qHTS Assay to Find Inhibitors of Chronic Active B-Cell Receptor Signaling | Potency, µM (highest dose often 46.1 µM), without a hit: at the top dose activity change, negative = inhibition, actives largely listed as inhibitors | AID 493014, 2011 | 0.05% of 340,000 active | ABC-DLBCL IkBa-CBG/CBR reporter, luminescence ratio, 4 h; active = well fitted inhibition curve with a large enough effect in the signal ratio, with a control signal flat, not every such curve was filed as active; inconclusive = small, poorly fitted or top-dose-only effect, or effect the other way, or a change in a side signal; the % refers to the signal ratio;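 note: potency is the fitted concentration of half-maximal effect; plate controls were basal doxycycline-induced cells for no effect and cells given 10 µM MG132 for full effect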
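TMD8 human ABC-DLBCL cells with doxycycline-inducible IκBα–green luciferase fusion and unfused red luciferase, in 0.5% FBS medium; compounds up to 46 uM, 4 h at 37C. Green/red luminescence ratio, filter-overlap corrected, fitted to concentration-response curves.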
DRD3 agonist – qHTS of D3 Dopamine Receptor Agonist: qHTS; D(3) dopamine receptor (Homo sapiens), P35462; AID 652048, 2013; D3R DiscoveRx beta-arrestin cells, luminescence, 90 min; max activation, %; 0.58% of 410,000 active; in the data active = max activation above about 30%; note: 0% is about no effect
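Cells at 1500/well, incubated overnight, then treated with pinned compounds (dopamine as control) for 90 min at 37 degrees C. DiscoveRx reagent added for 30 - 60 minutes at room temperature; luminescence read.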
D1 PAM – Potentiators of Human D1 Dopamine Receptor: qHTS; HEK293 TREx D1 cells, calcium flux, dopamine EC20 potentiation; potentiation, % at 10 µM; 0.036% of 360,000 active; AID 504651, 2011; in the data active = potentiation above about 30%; note: 0% is about no effect
The depositor's hits bear a star; ? = inconclusive; / = no result given. Shown are actives, neighbours in structure and some others; about 6% of the full set was active somewhere.

SMILES	D1 antag	D1 ag	D3 antag	BCR signal inh	DRD3 agonist	D1 PAM
O=C(CCN1C(=O)COc2ccccc21)NCCC1=CCCCC1	7.2	-4.8	-110.0*	?	-21.1	5.2
Cc1cc2n(n1)CCCN2C(=O)Nc1ccccc1F	11.6	6.0	/	/	3.6	3.1
O=C(CNc1cc([N+](=O)[O-])ccc1NCCO)Nc1cccc(S(=O)(=O)N2CCCCC2)c1	-5.2	0.5	-24.5	0.1%	2.9	-5.5
Cc1cc(C)nc(SCc2nc3ncccn3c2Br)n1	18.1	1.7	-52.2*	-13.6%	2.3	0.8
CN1CCN(c2cc(C(F)(F)F)nc3ccc(F)cc23)CC1	-0.3	3.5	45.1	3.7%	-1.9	-2.2
O=C(COC(=O)c1n[nH]c2ccccc12)Nc1cccc(S(=O)(=O)N2CCOCC2)c1	-30.5*	4.2	9.4	-16.2%	4.9	-8.9
Cc1[nH]n2c(=O)cc(-c3ccc([N+](=O)[O-])cc3)nc2c1-c1ccccc1	/	/	-80.8*	/	-6.7	/
C(#CCN1CCC(Cc2ccccc2)CC1)COCCOCc1ccccc1	-35.5*	4.0	-1.6	-4.1%	-3.6	-5.5
C=CCn1cc(C(=O)c2cc(Br)ccc2O)cc(C#N)c1=O	-21.1	8.8	10.3	0.5%	5.9	-2.5
O=C(Cc1ccc(Cl)cc1)Nc1ccc2oc(-c3ccccc3)nc2c1	1.2	2.1	/	/	6.3	-0.6
COc1cccc(CNC(=O)[C@@H]2CCCN2)c1	/	/	0.0	/	6.5	/
CCN(CC)c1ccc(N=Cc2ccc(N(CC)CC)cc2O)cc1	-8.1	0.0	-19.4	3.3%	-8.2	-4.8
CCOc1cc(CNc2ccc(O)cc2)cc(Cl)c1OCc1ccccc1	-4.9	-0.5	/	/	-8.0	1.8
CCOC(=O)c1cc(C(=O)NN)c(C)nc1C	-87.1*	3.3	?	-9.5%	-1.7	-5.1
CC(CN(C)C)CN1c2ccccc2Sc2ccccc21 (stereo not given)	-89.5*	38.3*	0.0	?	0.0	-1.1
CCOc1ccc(C(=O)c2nc3c(n2O)CCCCC3)cc1	-24.6	3.0	-27.1	-10.8%	-1.8	-4.1
Cc1csc2nc(CNS(=O)(=O)N(C)C)cn12	-72.0*	0.8	6.4	2.3%	1.0	/
O=P1(O)C=C(c2ccccc2)OC(c2ccccc2)=C1	3.1	1.4	6.6	2.2%	1.2	7.8
Cc1ccc(-n2cc(CNCCc3cscn3)c(-c3ccc(F)cc3)n2)cc1	29.0	12.0	-14.5	8.9%	-36.4	-3.0
CCOc1ccc(C(=O)CCN2CCCCC2)cc1	-13.6	8.9	0.5	?	-8.4	-5.1
O=C(Nc1ccccc1)C1CCN(C(=O)c2ccco2)CC1	-4.2	1.4	10.2	3.7%	5.8	-5.8
COC(=O)C1CCN(CC(=O)N(C)c2c(N)n(Cc3ccccc3)c(=O)[nH]c2=O)CC1	-36.5*	-0.3	-13.6	-3.7%	-3.6	-4.5
Cc1ccc(C)c(N2CCN(Cc3csc(C)c3)CC2)c1	3.4	3.7	/	/	-38.0	-5.7
Cc1ccc(NC(=O)CCSc2ccccc2)c(C)c1	-30.0*	-0.5	/	?	/	5.4
COc1cccc(CNc2nc3c(-c4ccccc4)nnn3c3ccccc23)c1	-22.6	1.0	/	/	0.2	-5.0
SMILES	D1 antag	D1 ag	D3 antag	BCR signal inh	DRD3 agonist	D1 PAM
COc1ccc([N+](=O)[O-])c(S(=O)(=O)c2ccc(Cl)cc2)n1	-5.2	2.3	-95.1*	?	-10.5	-3.2
O=C(CSc1nnc(-c2cccs2)o1)c1cccs1	-4.3	9.3	-7.4	?	4.0	-5.7
C=CCn1c(COc2ccccc2F)nnc1SCC(=O)Nc1cc2oc3ccccc3c2cc1OC	16.5	3.2	2.3	7.7%	5.4	-2.8
NC(N)=NN=C(c1ccc(F)cc1)c1ccc(C(F)(F)F)cc1	/	/	-13.5	/	5.8	/
Cc1cc2nc(CN(C)C(=O)C3CCC(=O)N(C4CCCC4)C3)[nH]c2cc1C (stereo not given)	/	/	13.8	/	1.5	/
CC1(C)CC(=O)C(C=Nc2cc(C(=O)c3ccccc3)ccc2N)=C(O)C1	-44.7*	12.6	-124.9*	?	-26.7	-13.6
O=C(Nc1ccc(F)cc1)c1ccc(Cn2nc(N3CCN(c4ccccc4)CC3)ccc2=O)o1	-32.3*	1.4	/	/	-1.7	-5.2
CCc1c(C)sc2c1CCN(Cc1ccccc1)C2c1ccccc1 (stereo not given)	-4.5	1.2	/	/	-1.0	-0.8
CC(=O)Nc1c(C(=O)Nc2cccc(C)c2)nnn1-c1ccc(C)cc1	-33.9*	10.6	/	/	0.4	-1.4
O=[N+]([O-])c1cccc(Cl)c1NCCNS(=O)(=O)c1ccccc1	12.2	4.7	-55.7*	?	3.1	-1.6
CCN(CC)S(=O)(=O)c1cccc(-c2nnc(SCc3nnc(-c4ccccc4)o3)n2C)c1	-7.5	2.0	-50.5*	?	-1.8	6.5
CCOc1ccccc1NC(=O)CSc1nnc2[nH]c(=O)cc(C)n12	/	-0.2	/	?	-16.7	-0.6
COc1cccc2c1C(=O)c1c(O)c3c(c(O)c1C2=O)C[C@@](O)(C(=O)CO)C[C@@H]3O[C@H]1C[C@H](N)[C@H](O)[C@H](C)O1	-6.6	34.4*	-14.6	?	-6.7	-4.0
COC(=O)c1nnn(-c2cccc(C)c2)c1C(=O)OC	-0.9	4.9	/	/	-12.8	-1.1
COc1ccc(CCNc2oc(Cc3cccc4ccccc34)nc2C#N)cc1OC	-13.0	9.6	-60.1*	-0.8%	4.6	-5.3
Cc1ccc(N(C(=O)c2cccc(C)c2)S(=O)(=O)c2ccc(Cl)cc2)cc1	-15.9	2.4	/	/	3.1	2.2
CCC(C(=O)NC(C)(C)C)n1c(-c2ccc(C)cc2)nc2ccccc21 (stereo not given)	/	/	0.0	/	52.7*	/
COc1ccc(/C(C)=N/NC2=NCCN2)cc1Cl	-92.5*	1.6	-21.7	1.6%	-4.6	-8.7
Cc1ccc(CNC(=O)c2ccc3c(=O)n4c(-c5ccc(C)cc5)csc4nc3c2)cc1	5.0	3.5	-18.3	4.6%	-10.6	-5.0
CCCSCCCNC(=O)C1CCN(C(=O)c2cc3sccc3n2C)CC1	-16.6	4.0	/	/	6.2	-5.8
Cc1ccc(C(C)C)c(OCCNC(=S)Nc2cccc3ccccc23)c1	-6.6	5.8	?	?	-16.0	-2.1
CC(=O)c1cn(-c2ccc(Cl)cc2)c(=O)[nH]c1=O	-32.5*	-0.4	3.3	?	-4.7	-1.4
COc1ccc(OC)c(NC(=O)c2sc3nc(Cc4ccccc4)cc(C(F)(F)F)c3c2N)c1	-0.1	3.3	26.3	8.9%	10.5	-7.5
